# Experimental data reported in PubChem BioAssay (NCI).
# About 83,000 compounds went through this panel and 20% of them were active in at least one assay; those are over-represented in the sample as a whole.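 Interpretation: 100, growth as untreated; towards 0, rising growth inhibition; 0, no net growth; 0 to -100, cell death. Compounds scoring below 10 were considered active.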 Unmarked numbers belong to inactive results. The source made the active and inactive calls.
# Tested on: RPMI-8226 leukemia
# Experiment: NCI-60 one-dose screen, 48 h (100 = growth as untreated, 0 = no growth, -100 = all killed)
# Conditions: 10 µM unless noted
# Procedure: Growth inhibition of the RPMI-8226 human tumor cell line is measured as a screen for anti-cancer activity. Cells are grown in 96 well plates and exposed to the test compound for 48 hours. Compounds are tested at a single concentration, which is 10^-5 M for most compounds. The reported endpoint is percent growth (GI% or GIPRCNT), where numbers from 0 - 100% represent growth inhibition, and numbers from -100% - 0 represent cell death. For example, a value of 40 represents 60% growth inhibition. A value of 0 means no net growth occurred over the course of the experiment. A value of -40 indicates 40% of cells at the beginning of the experiment died by the end of the experiment. A value of -100 means all cells are dead at the end of the experiment.
# NCI-60 Human Tumor Cell Lines Screen was performed using the standard one-dose NCI protocol, which is described in more detail at https://dtp.cancer.gov/discovery_development/nci-60/default.htm.
# Compounds with GIPRCNT values below 10 were considered active. Activity score was based on GIPRCNT using the following formula: […]
# Score is 0 for GIPRCNT values of 100 or above, 50 for GIPRCNT values of 0, and 100 for GIPRCNT values of -100.
row,Structure (SMILES),growth
1,CCCCN(CCCC)c1ccc(C(=N)c2ccc(N(CCCC)CCCC)cc2)cc1,-74.3% (active)
2,CCOC(=O)CC(=O)OC,97.4%
3,Cc1nc2ncccc2nc1Nc1ccc(S(=O)(=O)Nc2ccccn2)cc1,84.5%
4,c1ccc(-c2cn(-c3ccccc3)c(-c3ccccc3)n2)cc1,-58.9% (active)
5,Cn1c(=O)cc(NC(=O)CN2CCN(c3cc4c(cc3F)c(=O)c(C(=O)O)cn4C3CC3)CC2)[nH]c1=O,97.3%
6,COc1ccc(-c2ccc(C)n2-c2ccc(-c3nc4ccccc4s3)cc2)cc1,70.4%
7,CCCN=C1NC(=O)/C(=C/c2nc(-c3ccc(OC)cc3)n3ccccc23)S1,74%
8,O=C1Nc2ccc(Cl)cc2C12Nc1cc(Cl)ccc1S2 (stereo not given),44.3%
9,C=C1C(=O)O[C@@H]2[C@@H]3O[C@@](C)(CC/C=C(\C)CCC[C@@H]2C)[C@H](O)C[C@@H]13,7.48% (active)
10,CCc1cnc(=S)n(-c2ccccc2)c1,119%
11,COc1ccc(C(=O)N2NC(=O)/C(=C/c3ccccc3F)N=C2c2ccccc2)cc1,119%
12,COc1ccc(C2C=C(c3ccc(N)cc3)N=C3SC=CN32)cc1OC (stereo not given),101%
13,COc1ccc2c(c1)OC1=C(C(=O)OC1)C2c1cc(OC)c2c(c1)OCO2 (stereo not given),28.3%
14,O=S(=O)(NCCNc1nccc(-c2c(-c3ccc(O)cc3)nc3sccn23)n1)c1cccc2ccccc12,92.5%
15,C=C1CCC2C3(C)COC(c4ccc(N(C)C)cc4)OC3CCC2(C)C1C/C=C1/C(=O)OCC1O (stereo not given),-52.9% (active)
16,Cc1cc(C2(c3cc(C)c(O)cc3C)OS(=O)(=O)c3ccccc32)c(C)cc1O,92.4%
17,COc1ccc(CNCCCN2C(=O)c3ccc4c5c(ccc(c35)C2=O)C(=O)N(CCCNCCCCNCCCN)C4=O)c(OC)c1OC,39.7%
18,COc1ccc(Nc2[nH]n3c(=O)cc(C)nc3c2C(N)=O)c(OC)c1,102%
19,Brc1cccc(-c2cc(-c3ccc4c(c3)OCCCO4)[nH]n2)c1,57.2% [25 µM]
20,Nc1nc(-c2ccccc2)c(CCCOc2ccc(NC(=O)CBr)cc2)c(=O)[nH]1,112%

row,Structure (SMILES),growth
1,Cn1c(=O)c2[nH]c(C3CC=CCC3)nc2n(C)c1=O (stereo not given),101%
2,CCCCOc1ccc(/C=C2/SC(N3CCCC3)=NC2=O)cc1,84.8%
3,CC(=O)Nc1ccc(S(=O)(=O)n2ccc(-c3ccc4c(c3)CCC(C)(C)O4)n2)cc1,43.7%
4,C=C[C@@H]1C[C@@H]2Cc3cc(Cl)ccc3N1O2,84.9%
5,NC(N)=N/N=C/c1ccc(-c2ccc(-c3cc(Cl)cc(Cl)c3)s2)cc1,-9.01% (active)
6,COc1cc([N+](=O)[O-])c2ncccc2c1O,75.6%
7,COc1ccc(-c2ccc(-c3ccc(C(=N)N)s3)s2)cc1Cl,-39.7% (active)
8,COc1cc(Nc2nc(N[C@H]3CCCC[C@@H]3N)nc3cc[nH]c(=O)c23)cc(OC)c1,25%
9,O=[N+]([O-])c1ccc(-c2cn(-c3ccccc3)c(-c3ccccc3)n2)cc1,-0.221% (active)
10,O=[N+]([O-])c1ccc(C(c2ccccc2)c2ccccc2)cc1,98.1%
11,CCCCCCCCC(C)OC(=O)c1nn(C(C)=O)c2ccccc12 (stereo not given),104%
12,CCO/C=N/C1=C(C#N)C(c2ccc(Cl)cc2)c2c(c3ccccc3n(C)c2=O)O1 (stereo not given),88.1%
13,COc1ccc(NC(=O)c2c(Nc3ccc(OC)cc3OC)n[nH]c2N)c(OC)c1,91%
14,COc1ccc(-n2c(=S)sc3c(Cl)nc(C)nc32)c(OC)c1,22.6%
15,O=[N+]([O-])c1ccc(/C=C/C2(CCl)OCCO2)cc1,68.5%
16,Brc1cccc(-c2cc(-c3ccc4nccnc4c3)[nH]n2)c1,20.3% [25 µM]
17,CC(C)(C)N1CCC1C(N)=O (stereo not given),87.5%
18,COc1cc2c(cc1OCCCN1CCN(CCCn3c4ccccc4c4ccccc43)CC1)N=C[C@@H]1CCCN1C2=O,-57.4% (active)
19,CCNc1nc(S(=O)(=O)CC)nc2ccccc12,87.5%
20,CCCCCCCCCCCCCCCCNC(=O)OC(C)C,80.1%
